The source of these data is publication PMC4336329 (PLoS ONE, 2015).

The whole screen tested about 310,000 compounds, of which about 2,200 (0.71%) showed an effect of 50% or more. Effects have a minus sign here. The entries come from a sample that favours strong results as a whole.

The target of the experiment is human ether-à-go-go-related gene (hERG) potassium channel (human, UniProt Q12809). In words: primary screen, population patch clamp on CHO cells stably expressing hERG; higher = less effect of the substance. On the procedure: Briefly, Chinese hamster ovary (CHO) cells stably expressing the hERG channel were dislodged from tissue culture flasks and dispensed into PPC plates. […] During the recording, background leak currents were estimated by a 100 ms step to -80 mV from an initial holding potential of -70 mV and subtracted from the subsequent current measurement. The campaign was conducted in two phases using slight differences in recording protocol. In the first phase, the initial voltage pulse used a 100 ms step to -30 mV from a holding potential of -70 mV, a 2 s conditioning step to +25 mV, and a 2 s test step to -30 mV. During the second phase of the screen, the potential during the conditioning step was raised to +45 mV. In both phases of the campaign, a secondary voltage pulse was applied using the same parameters as the second phase initial pulse. The initial and secondary pulses were applied in the absence of compound, and upon application of 1 μM and 10 μM test concentrations. Small molecule effects on hERG current density were quantified by […].
human ether-à-go-go-related gene (hERG) potassium channel, sequence (Q12809 whole entry, looked up): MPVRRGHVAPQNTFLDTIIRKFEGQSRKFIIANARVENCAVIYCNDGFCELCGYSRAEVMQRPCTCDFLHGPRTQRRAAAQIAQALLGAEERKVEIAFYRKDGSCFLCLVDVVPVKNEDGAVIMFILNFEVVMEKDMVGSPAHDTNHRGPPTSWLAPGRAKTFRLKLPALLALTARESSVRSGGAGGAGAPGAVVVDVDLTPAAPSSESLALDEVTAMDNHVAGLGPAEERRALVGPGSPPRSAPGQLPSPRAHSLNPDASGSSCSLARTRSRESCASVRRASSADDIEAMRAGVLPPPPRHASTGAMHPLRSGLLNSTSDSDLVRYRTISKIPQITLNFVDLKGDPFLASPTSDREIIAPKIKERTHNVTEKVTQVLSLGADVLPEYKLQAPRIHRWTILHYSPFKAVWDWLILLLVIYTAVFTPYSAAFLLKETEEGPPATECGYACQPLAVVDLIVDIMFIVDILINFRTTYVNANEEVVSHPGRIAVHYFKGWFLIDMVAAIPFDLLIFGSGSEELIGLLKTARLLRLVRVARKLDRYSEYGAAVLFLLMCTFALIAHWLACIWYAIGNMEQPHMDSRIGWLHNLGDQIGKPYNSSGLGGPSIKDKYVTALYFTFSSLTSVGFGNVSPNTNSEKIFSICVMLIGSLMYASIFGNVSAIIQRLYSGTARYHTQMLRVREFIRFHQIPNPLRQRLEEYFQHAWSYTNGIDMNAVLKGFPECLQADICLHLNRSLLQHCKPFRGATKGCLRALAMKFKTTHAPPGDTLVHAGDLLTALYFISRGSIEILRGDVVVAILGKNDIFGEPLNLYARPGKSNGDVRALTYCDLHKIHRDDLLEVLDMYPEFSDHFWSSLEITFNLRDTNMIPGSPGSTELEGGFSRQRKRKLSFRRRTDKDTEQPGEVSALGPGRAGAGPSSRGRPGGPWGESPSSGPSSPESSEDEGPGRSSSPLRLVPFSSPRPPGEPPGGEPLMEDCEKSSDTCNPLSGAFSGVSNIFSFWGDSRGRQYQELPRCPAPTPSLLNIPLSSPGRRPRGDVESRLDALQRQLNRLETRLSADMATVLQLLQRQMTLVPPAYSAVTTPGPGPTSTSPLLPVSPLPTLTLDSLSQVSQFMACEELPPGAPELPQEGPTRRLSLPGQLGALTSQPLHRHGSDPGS
Turning to `CC1CCCN(C(=O)CN2CCC(c3nc4ccc(Cl)cc4[nH]3)CC2)C1` (stereo not drawn), the “hERG current change (%, negative = inhibition) at 1uM” value was -35.9%. The value for `CCOc1ccc(CCNC(=O)COC(=O)/C=C/c2ccco2)cc1OCC` was 15.9%; that for `COc1ccccc1/C=C/CN1CCC(Oc2ccc(C(=O)N3CCCCC3)cc2)CC1` was 7.23%; that for `CN(C)CCCN1C(=O)CSC1c1ccc([N+](=O)[O-])cc1.Cl` (stereo not drawn) was -11.4%.

For `CCN1/C(=C/c2ccc3cc(C)ccc3[n+]2CC)Sc2ccc3sccc3c21.[I-]`, the “hERG current change (%, negative = inhibition) at 1uM” value is on record as 10.9%.

In the case of `CN1CCCC(C(=O)c2ccc(Cl)cc2)C1` (stereo not drawn), the “hERG current change (%, negative = inhibition) at 1uM” value is listed as -2.93%.

As to `CCOC(=O)C(C)n1cnc2c(nnn2Cc2ccc(C)cc2)c1=O` (stereo not drawn), the “hERG current change (%, negative = inhibition) at 1uM” value is given as 11.6%. The value for `Cc1ccc(C(=O)Nc2ccc(OCc3ccccc3)cc2)cc1[N+](=O)[O-]` was 2%. Turning to `Cc1noc(C)c1CSCC(=O)N1CCN(c2ccc([N+](=O)[O-])cc2)CC1`, the “hERG current change (%, negative = inhibition) at 1uM” value was -83.4%. `O=C(COC(=O)c1cccs1)Nc1ccccc1Cl`: the “hERG current change (%, negative = inhibition) at 1uM” value turned out to be 14.6%. As for `N#Cc1ccc(OCC(O)CN2CCN(c3ncc(C(F)(F)F)cc3Cl)CC2)cc1` (stereo not drawn), the “hERG current change (%, negative = inhibition) at 1uM” value is listed as -81.4%. Turning to `Nc1[nH]c(=O)nc(Nc2ccccc2)c1N=O`, the “hERG current change (%, negative = inhibition) at 1uM” value is 8.79%. Consider `CCN(CC)CCCN(C(=O)c1ccc(OC)cc1)c1nc(-c2ccc(OC)cc2)cs1`, for which the “hERG current change (%, negative = inhibition) at 1uM” value turned out to be -15.5%. For the compound `Cc1cccc(NS(=O)(=O)c2cccc([N+](=O)[O-])c2)n1`, the “hERG current change (%, negative = inhibition) at 1uM” value is on record as 13.7%.

On to `O=C(CCn1c(=O)sc2ccccc21)Nc1ccon1`, for which the “hERG current change (%, negative = inhibition) at 1uM” value is 4.85%.

Regarding `CCN1/C(=C/c2cc[n+](C)cc2)C=Cc2cc(C)ccc21.[I-]`, the “hERG current change (%, negative = inhibition) at 1uM” value is given as -55.5%. The value for `CS(=O)(=O)Nc1ccc(C(=O)N2CCN(c3ccccc3F)CC2)cc1` was -69.2%; that for `CC(=O)Nc1ccc(SC[C@H](c2ccccc2)N2CCN(CCc3ccccc3)CCC2=O)cc1` was -56%. As for `Cc1cc(Cl)ccc1OCC(O)CN1C(C)CCCC1C.Cl` (stereo not drawn), the “hERG current change (%, negative = inhibition) at 1uM” value came out at -46.3%.

Turning to `Cl.OCCNc1nc(N2CCCCC2)nc2ccccc12`, the “hERG current change (%, negative = inhibition) at 1uM” value was -18.4%.

As to `Cc1ccccc1Nc1nc(N)nc(CN2CCN(Cc3ccc4c(c3)OCO4)CC2)n1`, the “hERG current change (%, negative = inhibition) at 1uM” value is listed as -45.4%. The value for `O=C(NCCCN1CCc2ccccc2C1)Nc1ccc(Cl)cc1` was -44.5%.

With `CN1CCN(C(=O)c2cc3sccc3n2CC(=O)c2ccccc2)CC1`, the “hERG current change (%, negative = inhibition) at 1uM” value was -2.93%. In the case of `Cc1cc(C)n(CCCN2CCC(C(=O)Nc3cccc(-c4cccc(F)c4)c3)CC2)n1`, the “hERG current change (%, negative = inhibition) at 1uM” value is on record as -59.9%. The value for `Nc1[nH]c(N=NC(=O)c2ccccc2)c2ccccc12` was 10.1%; that for `C/C(=N/NC(=O)CN1CCN(S(=O)(=O)c2ccc(Br)cc2)CC1)c1ccncc1` was -44.3%. Consider `Cc1ccc(Cn2c(=N)c(C#N)cc3c(=O)n4cccc(C)c4nc32)cc1`, for which the “hERG current change (%, negative = inhibition) at 1uM” value is listed as -2.14%. The value for `CC(CNC(=O)c1ccc(N)cc1)NC(=O)c1ccc(N)cc1` (stereo not drawn) was 12%; that for `Cc1ccc(S(=O)(=O)NC(C)C(=O)NC2CCCCCC2)cc1` (stereo not drawn) was -2.05%; that for `Cc1cc(N)n(-c2cc(C)c3ccccc3n2)n1` was 9.59%.

With `COc1ccc(C(=O)Oc2cc(C)c(CN3CCOCC3)cc2C)cc1OC`, the “hERG current change (%, negative = inhibition) at 1uM” value came to -1.52%.

As for `c1cc2c3c(cccc3c1)C(N1CCCCC1)=N2`, the “hERG current change (%, negative = inhibition) at 1uM” value is -44.8%. In the case of `CCN(CC(=O)NCc1ccc(Cl)cc1)C(=O)CCc1ccccc1`, the “hERG current change (%, negative = inhibition) at 1uM” value was -19.8%.

As for `CN1CCN(CCC(=O)Nc2cccc(F)c2)CC1`, the “hERG current change (%, negative = inhibition) at 1uM” value is given as 13%.

For `Cc1ccc(C)c(CN2C(=O)CSc3ccc(C(=O)NCC(C)CN4CCC(C)CC4)cc32)c1` (stereo not drawn), the “hERG current change (%, negative = inhibition) at 1uM” value is -70.4%.

Turning to `NS(=O)(=O)c1ccc(CCNC(=O)Cc2ccc(S(=O)(=O)N3CCCC3)s2)cc1`, the “hERG current change (%, negative = inhibition) at 1uM” value is given as 14.9%. As to `COc1ccc(CN2C3CCCC2CC(NC(=O)Nc2ccccc2)C3)cc1` (stereo not drawn), the “hERG current change (%, negative = inhibition) at 1uM” value is -64%. With `Cc1[nH]n(-c2ccc([N+](=O)[O-])cc2)c(=O)c1C=NCCN1CCN(C(=O)C(C)C)CC1`, the “hERG current change (%, negative = inhibition) at 1uM” value is recorded as -19.5%. With `CCn1cc(C2=NC(C)CO2)c2ccccc21` (stereo not drawn), the “hERG current change (%, negative = inhibition) at 1uM” value is -0.637%. The value for `Cc1ccc(C2C(=O)N(C3CCC(C)CC3)CC(=O)N2C2CCCC2)cc1` (stereo not drawn) was -13.1%. The value for `COc1ccc(C(=O)CSc2nnc(-c3cc4ccccc4cc3O)n2Cc2ccco2)cc1` was -16.2%. As for `Cc1ccc2occ(/C=C/C(=O)O)c(=O)c2c1`, the “hERG current change (%, negative = inhibition) at 1uM” value was 9.03%. On to `CCn1c(SCC(=O)Nc2ccccc2)nc2nc3c(cc2c1=O)COC(C)(C)C3`, for which the “hERG current change (%, negative = inhibition) at 1uM” value was -12.4%. The value for `O=C(c1ccc(F)cc1)C1CCN(Cc2cn[nH]c2-c2ccccc2)CC1` was -84.2%; that for `CC(CC(=O)O)CC(=O)NNC(=O)c1cccc(Br)c1` (stereo not drawn) was 8.72%.
